This is a sample that favours compounds with a hit; in the whole collection about 3.2% have one here.
PrPC surface inh – inhibitors of human cell surface prion protein PrPC, primary screen, cell-based, TR-FRET. TR-FRET read-out. inhibition, % at 13.8 µM. 370,000 tested, 0.43% active. AID 720596, 2013; in the data active means inhibition above about 24%; further: 0% = median of the test wells and 100% = reference compound wells
GDH-TPI counter – GDH-TPI coupling enzyme inhibitors, primary screen, artefact control for M. tuberculosis FBA inhibitor project, biochemical, absorbance, full deck. inhibition, % at 4.8 µM. 360,000 tested, 1.2% active. AID 588335, 2011. GDH-TPI coupled enzyme counterscreen, NADH absorbance; in the data active means inhibition above about 30%;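 further: 0% = DMSO wells and 100% = wells lacking the enzyme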
TcdB GH inh – TcdB glycohydrolase inhibitors, primary screen, biochemical, single point, plate reader; TcdB glycohydrolase enzymatic assay; inhibition, % at 9.99 µM; 350,000 tested, 0.24% active; in the data active means inhibition above about 10%
FBA Mtb inh – Mtb FBA enzyme inhibitors, primary screen, biochemical, fluorescence, strain H37Rv | Fructose-bisphosphate aldolase (Mycobacterium tuberculosis (strain ATCC 25618 / H37Rv)), … | 360,000 tested, 2.3% active | purified M. tuberculosis FBA, fluorescence read-out | AID 588726, 2011 | inhibition, % at 1 µM; in the data active means inhibition above about 27%;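 further: 0% = vehicle and 100% = reference inhibitor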
Target sequence (P9WQA3 whole entry, looked up): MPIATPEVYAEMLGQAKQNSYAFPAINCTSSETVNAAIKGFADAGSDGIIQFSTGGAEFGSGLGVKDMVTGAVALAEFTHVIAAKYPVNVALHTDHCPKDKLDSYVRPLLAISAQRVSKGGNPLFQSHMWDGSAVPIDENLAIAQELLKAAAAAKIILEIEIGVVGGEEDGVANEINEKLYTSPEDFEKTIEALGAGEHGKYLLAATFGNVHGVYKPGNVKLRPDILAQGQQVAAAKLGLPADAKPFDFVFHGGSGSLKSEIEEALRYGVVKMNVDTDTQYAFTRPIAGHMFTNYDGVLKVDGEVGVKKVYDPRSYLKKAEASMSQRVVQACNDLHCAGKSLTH
Y pestis TopoI – Yersinia pestis topoisomerase I inhibitors, primary screen, biochemical, cleavage product accumulation, plate reader, single point; Y. pestis Topo-I cleavage product accumulation; activity, % at 10 µM; 360,000 tested, 0.064% active; in the data active means activity above about 50%, passing the limit was not always enough
Numbers without * were called inactive; . = no result shown; + = active, no number.

SMILES	PrPC surface inh	GDH-TPI counter	TcdB GH inh	FBA Mtb inh	Y pestis TopoI
Fc1ccc(-c2cc3nc(-c4ccccc4)cc(N4CCOCC4)n3n2)cc1	-1	6	.	7	-1
Cc1cc(C)c(C)c(S(=O)(=O)N2CCCCC2C(=O)O)c1C (stereo unspecified)	-3	0	15*	0	13
Cc1ccc(-c2cn3cccnc3n2)cc1NC(=O)c1ccc(Br)o1	-10	41*	.	+	-3
Cc1ccccc1S(=O)(=O)NCC[C@@H]1CC[C@@H](NC(=O)C2CCCC2)[C@H](CO)O1	.	.	1	.	.
CCOc1ccc(/C=C/C(=O)Nc2ccc(C(N)=O)cc2)cc1OC	-9	51*	.	5	-4
O=C(C1=C[C@@H](c2ccc3c(c2)OCO3)C[C@@H](OCc2ccc(CO)cc2)O1)N1CCCCC1	.	.	-1	.	.
CO[C@@H]1CN(C)C(=O)c2cc(NC(=O)c3cnccn3)ccc2OC[C@@H](C)N(C(C)=O)C[C@H]1C	.	.	1	.	.
CN(C)c1ccc(/C=N/NC(=O)CNC(=O)c2ccc3c(c2)OCCO3)cc1	6	40*	-3	24	-1
N#C/C(=C\c1ccc(OCc2ccc(F)cc2)cc1)C(=O)Nc1cccc(C(=O)O)c1	-1	73*	0	-6	6
CCN(CC)Cc1c[nH]c2c(C(=O)OC)cccc12	-5	20	1	67*	1
O=C(Nc1cccc(-c2cn3cccnc3n2)c1)c1ccco1	.	24	1	+	-6
Nc1ccc(Oc2ccc([N+](=O)[O-])cc2[N+](=O)[O-])cc1	-27	33*	1	3	9
CCn1c(=NC(=O)c2ccc(N3C(=O)CCC3=O)cc2)sc2c(OC)ccc(OC)c21	2	37*	-1	1	5
COc1ccc(NC(=O)N(C)C[C@H]2Oc3ccc(NS(=O)(=O)c4ccccc4)cc3C(=O)N([C@@H](C)CO)C[C@H]2C)cc1	.	.	2	.	.
C[C@@H]1CN([C@H](C)CO)C(=O)c2cc(NS(=O)(=O)c3cn(C)cn3)ccc2O[C@@H](C)CCCCO[C@@H]1CN(C)Cc1ccc(C(F)(F)F)cc1	.	.	-1	.	.
Cc1ccccc1NC(=O)NNC(=O)c1ccc2ccccc2c1	-3	-3	-2	0	10
COc1ccc(CNC(=O)C[C@@H]2CC[C@@H](NS(=O)(=O)c3cccc(OC)c3)[C@H](CO)O2)cc1	.	.	0	.	.
Nc1c(S(=O)(=O)c2ccccc2)c2nc3ccccc3nc2n1Cc1ccco1	2	46*	.	101*	4
C[C@H]1CN([C@@H](C)CO)C(=O)c2cc(NS(=O)(=O)c3ccc(Cl)cc3)ccc2O[C@H]1CN(C)S(=O)(=O)c1cn(C)cn1	.	.	1	.	.
CN(C)CCNc1oc(-c2ccccc2F)nc1C#N	-4	16	1	145*	5
O=C1C(=O)N(c2ccc(O)cc2)C(c2ccccc2[N+](=O)[O-])/C1=C(\O)c1ccccc1 (stereo unspecified)	-6	36*	8	-5	16
CN(C)c1ccc(NC(=O)Nc2ccc3c(c2)c(=O)n(C)n3Cc2ccccc2)cc1	4	8	-14	2	-2
CCCC(=O)Nc1ccc2c(c1)OC[C@H](C)N(CC1CCCC1)C[C@H](C)[C@@H](OC)CN(C)C2=O	.	.	30*	.	.
CCCN(C)C[C@@H]1OCCCC[C@H](C)Oc2ccc(NC(=O)Nc3ccc(F)cc3)cc2C(=O)N([C@H](C)CO)C[C@@H]1C	.	.	-1	.	.
CN(C)S(=O)(=O)c1ccc(Cl)c(C(=O)Nc2nc3ccccc3[nH]2)c1	3	4	-2	4	6
SMILES	PrPC surface inh	GDH-TPI counter	TcdB GH inh	FBA Mtb inh	Y pestis TopoI
O=c1[nH]c2cc3c(cc2cc1C(c1nnnn1CC1CCCO1)N1CCCCCC1)OCCO3 (stereo unspecified)	-2	15	.	20	9
N#CC(C#N)=Cc1ccc(N2CCOCC2)cc1	4	41*	1	-7	-7
CCOP(=O)(Nc1cccc2oc(=O)c3ccccc3c12)OCC	1	3	3	116*	-1
CCOC(=O)c1[nH]c2ccc(C)cc2c1NC(=O)CN1CCCCC1	2	15	.	21	0
Cc1cccc2cc(C#N)c(N3CCOCC3)nc12	1	2	-2	16	3
C[n+]1ccc(/C=C/c2ccccc2O)c2ccccc21	-76	-2	1	-18	-36
O=c1c2c(nc(NCCO)n1CC1CCCCC1)-c1ccccc1CC21CCCC1	7	12	.	43*	13
COc1ccc(NC(=O)N(C)C[C@H]2Oc3ccc(NC(=O)Nc4cccc5ccccc45)cc3CC(=O)N([C@H](C)CO)C[C@H]2C)cc1	.	.	0	.	.
CNC(=S)N/N=C/c1ccc(-c2cccc(C(=O)O)c2)o1	-10	85*	0	7	-4
O=C(C[C@@H]1C[C@H]2c3cc(NC(=O)NC4CCCC4)ccc3O[C@H]2[C@H](CO)O1)NCc1ccc(-c2ccccc2)cc1	.	.	-2	.	.
O=C(N/N=C/c1ccc(N2CCOCC2)cc1)c1ccc(O)cc1	-6	66*	1	4	-8
O=C(OCC(=O)N(CCc1ccccc1)Cc1ccccc1)c1ccccc1O	1	7	0	8	28
COc1ccc(S(=O)(=O)Nc2ccc3c(c2)C(=O)N([C@H](C)CO)C[C@H](C)[C@H](CN(C)C(=O)c2ccncc2)OCCCC[C@@H](C)O3)cc1	.	.	1	.	.
Cc1c(OCC(=O)N2C[C@H]3C[C@@H](C2)c2cccc(=O)n2C3)ccc2c3c(c(=O)oc12)CCC3	7	21	2	9	1
ON=C1c2ccccc2-c2ccc(O)cc21	-13	12	15*	2	-2
O=C(O)C[C@@H]1C[C@H]2c3cc(NS(=O)(=O)c4ccc(F)cc4)ccc3O[C@H]2[C@@H](CO)O1	.	.	-2	.	.
Cc1onc(-c2ccccc2Cl)c1C(=O)NCc1ccccc1	-1	-5	1	1	8
O=C(C[C@@H]1CC[C@H](NC(=O)Cc2cccnc2)[C@H](CO)O1)Nc1ccccc1	.	.	-1	.	.
